Consider seven compounds from PubChem BioAssay.

Where “and” joins values, the source holds several entries; their conditions need not be identical. Identical values can stand only once. Records with an inconclusive call do not appear. Calls of active or inactive are those of the source.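 Rule for the calls, unless noted: active = thallium flux through the channel raised or lowered by more than 3 SD from vehicle-only wells, actives on both sides; inactive = the rest.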

Experiment [1] is described as follows: GFP-Q80 aggregate reduction, neuronal-like cells, cell-based, NGF-treated PC12, GFPQ80 (AID 1614).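 Note: lower means fewer inclusions and 0 means no inclusions at all.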 The following applies: PC12 NGF-treated GFP-polyQ80 inclusion reduction.
The nature of experiment [2]: signal quenchers or enhancers, Cy5 substrate/SSB – biochemical, NIH Clinical Collection, E. coli SSB, artefact control for HCV NS3 helicase inhibitor project (AID 743268; call rule not given here). The following applies: Cy5-oligo bound E. coli SSB, fluorescence interference.
The nature of experiment [3]: viability loss in pontine glioma line – cell-based, SU-DIPG-XIII, MIPE4.0, CellTiter-Glo, qHTS, dose response (AID 1347061; cut-off not given, nearly all actives have AC50 up to about 37 µM;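 note: cells exposed to compound for 48 hours before readout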). The following applies: CellTiter-Glo ATP luminescence.
Experiment [4] in a line: growth inhibition of DIPG cells – cell-based, MIPE4.0 library, CellTiter-Glo luminescence, qHTS (AID 1347066; cut-off not given, nearly all actives have AC50 up to about 30 µM;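 note: cells exposed to compound for 48 hours before readout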). The following applies: SU-DIPG-VI viability, CellTiter-Glo ATP luminescence. A general note: In ATP-based viability assays light output follows the ATP content of the culture.
Experiment [5] in a line: growth inhibition of DIPG cells – cell-based, MIPE5.0 library, qHTS (AID 1347068; cut-off not given, nearly all actives have IC50 up to about 30 µM). Conditions: SU-DIPG-XXV viability. In general terms: qHTS replaces the single test concentration by a dilution series.
Experiment [6] in a line: growth inhibition, single agent or in combination, cell-based, chromothripsis tumors, cisplatin or BGB combos (AID 1671449; in the data active = inhibition above about 80%;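 note: cells exposed for 96 hours; 0% = vehicle DMSO and 100% = killing by high DMSO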). The following applies: LFS_MB_P medulloblastoma cells.
The nature of experiment [7]: growth inhibition, single agent and combos, cell-based, chromothripsis tumors, cisplatin or BGB combos (AID 1671450; in the data active = inhibition above about 80%;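 note: cells exposed to compound for four days; 0% = vehicle DMSO and 100% = cell killing by high DMSO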). The following applies: HDN33 neuroblastoma cells, stronger effect = higher value.
Experiment [8] in a line: growth inhibition, single agents and combos, HTB85, cell-based, BGB or cisplatin IC20 combos, synergistic combos for chromothripsis tumors (AID 1671453; in the data active = inhibition above about 80%;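 note: cells exposed for 96 hours before readout; 0% = vehicle DMSO and 100% = high DMSO killing control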). Conditions: HTB85 osteosarcoma cells, drug combinations, stronger effect = higher value.
Experiment [9] is described as follows: growth inhibition, MDA-MB-436, cell-based, BGB or cisplatin combos, synergistic combos for chromothripsis tumors (AID 1671458; call rule not given here;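 note: cells exposed for 96 hours; 0% = vehicle DMSO and 100% = killing by high DMSO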). Conditions: MDA-MB-436 breast carcinoma growth inhibition, drug combinations, stronger effect = higher value.
Experiment [10] can be described thus: BT084 cell growth, single and combined drugs, ICGC_MB145, cisplatin and BGB IC40 combos (AID 1671461; in the data active = inhibition above about 80%;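 note: cells exposed to drugs for 96 hours; 0% = vehicle DMSO and 100% = high DMSO full killing control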). Conditions: BT084 medulloblastoma cells, drug combinations, stronger effect = higher value.
Experiment [11] can be described thus: RCMB18 cell growth, single agent and combined, cisplatin and BGB IC40 combos (AID 1671462; in the data active = inhibition above about 80%;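 note: cells exposed to compound for four days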). Conditions: RCMB18 medulloblastoma cells, stronger effect = higher value.
A short description of experiment [12]: CRL1545 cell growth, single agent and combined, cisplatin and BGB IC20 combos (AID 1671464; in the data active = inhibition above about 80%;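 note: cells exposed to compound for 96 hours before readout; 0% = vehicle DMSO and 100% = high DMSO killing control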). Conditions: CRL1545 osteosarcoma cells, stronger effect = higher value.
The next experiment has as its system F380Y/beta1. Description: BK channel mutant inhibitors and activators – cell-based, U2OS BacMam, thallium flux, beta subunits, selectivity assay, profiling panel (AID 1259406).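 Note: initial slope of Thallos dye fluorescence rise after thallium is added; log ratio against the mean of 0.3% DMSO vehicle wells on the same plate.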 Conditions: U2OS BacMam BK variants, at 30 µM.
A further experiment concerns F380Y/beta4. Described as above. Conditions: U2OS BacMam BK variants, at 30 µM.
The next experiment concerns R275C/beta4. The experiment is described as above. Conditions: U2OS BacMam BK variants, at 30 µM.
For another experiment, the system named is R275C/Slo1WT/beta2. The description is as above. Conditions: U2OS BacMam BK variants, at 30 µM.
Experiment [13] is described as follows: viability loss in pontine glioma line – cell-based, JHH-DIPG-1, MIPE4.0, CellTiter-Glo, qHTS, dose response (AID 1347062; cut-off not given, nearly all actives have AC50 up to about 27 µM;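 for AC50: cells exposed to compound for two days before readout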). Conditions: JHH-DIPG-1 viability, CellTiter-Glo ATP luminescence.
The nature of experiment [14]: viability loss in pontine glioma line – cell-based, SU-DIPG-IV, MIPE4.0, CellTiter-Glo, qHTS, dose response (AID 1347063; cut-off not given, nearly all actives have AC50 up to about 30 µM;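 note: compound exposure lasted 48 hours before the viability readout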). Conditions: CellTiter-Glo ATP luminescence.
Experiment [15] deals with ATP-dependent translocase ABCB1 (Homo sapiens) (UniProt P08183). The experiment is described as follows: P-glycoprotein substrate transport blockade – cell-based (AID 377; in the data active = fluorescence slope change above about 50%). Conditions: MDR1-expressing cells, fluorescent substrate accumulation slope; stronger effect = higher value; concentration not given here.
Experiment [16] deals with Aerobactin synthetase IucA (Klebsiella pneumoniae). The experiment is described as follows: inhibition of K. pneumoniae IucA enzyme – biochemical, Tocris library, absorbance (AID 1345561; call rule not given here;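 note: 100% = enzyme without compound and 0% = no enzyme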). Conditions: purified IucA enzyme assay, absorbance (OD) read-out; stronger effect = lower value;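 tested at 8 µM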.
Setting [17] is: measured here: with BGB IC20 combination, at 0.5 µM.
Setting [18] is: measured here: with cisplatin IC20 combination, at 0.5 µM.

Sequence of ATP-dependent translocase ABCB1 (Homo sapiens) (P08183 whole entry, looked up): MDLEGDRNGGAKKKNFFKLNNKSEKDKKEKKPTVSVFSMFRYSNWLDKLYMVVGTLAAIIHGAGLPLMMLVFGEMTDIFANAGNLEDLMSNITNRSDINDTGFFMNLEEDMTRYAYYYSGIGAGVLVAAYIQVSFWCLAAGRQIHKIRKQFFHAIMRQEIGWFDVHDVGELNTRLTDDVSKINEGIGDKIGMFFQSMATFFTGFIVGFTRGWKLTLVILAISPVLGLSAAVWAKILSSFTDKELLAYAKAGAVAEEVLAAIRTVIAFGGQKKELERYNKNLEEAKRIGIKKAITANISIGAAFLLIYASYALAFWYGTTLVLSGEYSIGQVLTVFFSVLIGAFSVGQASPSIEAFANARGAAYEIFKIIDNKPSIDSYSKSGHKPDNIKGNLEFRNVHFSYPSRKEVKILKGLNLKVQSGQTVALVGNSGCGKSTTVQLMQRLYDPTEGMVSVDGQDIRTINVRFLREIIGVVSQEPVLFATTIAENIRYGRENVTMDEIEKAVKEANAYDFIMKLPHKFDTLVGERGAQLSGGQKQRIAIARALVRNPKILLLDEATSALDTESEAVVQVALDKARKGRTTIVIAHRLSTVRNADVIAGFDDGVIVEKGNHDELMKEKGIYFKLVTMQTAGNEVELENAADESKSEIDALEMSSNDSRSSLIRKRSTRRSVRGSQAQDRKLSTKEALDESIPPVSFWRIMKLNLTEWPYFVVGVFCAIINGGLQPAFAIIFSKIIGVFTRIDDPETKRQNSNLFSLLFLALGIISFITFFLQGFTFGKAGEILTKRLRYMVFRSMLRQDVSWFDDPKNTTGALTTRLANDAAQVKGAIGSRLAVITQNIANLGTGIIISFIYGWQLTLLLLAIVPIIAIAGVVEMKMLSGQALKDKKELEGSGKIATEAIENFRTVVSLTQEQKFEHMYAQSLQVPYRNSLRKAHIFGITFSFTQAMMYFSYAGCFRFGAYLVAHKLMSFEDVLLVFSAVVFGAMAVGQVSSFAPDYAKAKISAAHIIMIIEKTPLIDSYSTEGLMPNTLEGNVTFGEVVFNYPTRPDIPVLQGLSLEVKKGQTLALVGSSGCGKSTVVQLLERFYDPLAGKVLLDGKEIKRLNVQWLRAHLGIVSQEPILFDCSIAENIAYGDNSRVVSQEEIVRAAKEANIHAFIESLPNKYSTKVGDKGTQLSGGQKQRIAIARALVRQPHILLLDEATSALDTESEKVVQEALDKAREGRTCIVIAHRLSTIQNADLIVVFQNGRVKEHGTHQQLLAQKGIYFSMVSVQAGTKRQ

As for `CCCC(CCC)C(=O)O`, in experiment [1], the inclusion score turned out to be 2. Also, in experiment [2], the fluorescence ratio is 1.04 (inactive). Further, the compound was called inactive in experiment [3], in [4] and in experiment [5]. Moreover, the inhibition – broadly, the drop in the measured response relative to a control, in per cent – was -13.2% (inactive) and -3.77% (inactive) in experiment [6] (at 0.5 µM, stronger effect = higher value); -6.05% and -4.21% in experiment [6] (measured here: combination with BGB IC20, at 0.005 µM); -31.2% and 0.129% in experiment [6] (measured here: combination with BGB IC40, at 0.005 µM); -32.2% and 12.9% in experiment [6] (measured here: combination with BGB IC40, at 0.05 µM); -39.1% and -9.89% in [6] (measured here: combination with cisplatin, at 0.5 µM, stronger effect = higher value); -24.7% and -24.2% in experiment [6] (measured here: combination with cisplatin, at 5 µM, stronger effect = higher value). Besides, the inhibition was -30.6% and 8.86% in [7] (BGB combo, at 5 µM); -23.5% (inactive) and 13.8% (inactive) in experiment [7] (at 0.5 µM); -2.31% and 15.6% in [7] (cisplatin combo, at 5 µM); -33% and 14.7% in [7] (setting [17]); 0.437% and 10.4% in experiment [7] (setting [18]); -20.1% and 11% in experiment [7] (single agent, at 5 µM). The inhibition was -8.02% (inactive) and 3.4% (inactive) in experiment [8] (at 0.5 µM); -18.9% and -3.5% in experiment [8] (measured here: with BGB IC20, at 0.5 µM); 53.9% and 3.4% in [8] (measured here: with BGB IC20, at 5 µM); -4.12% and 2.48% in experiment [8] (measured here: with cisplatin IC20, at 0.5 µM); -47.8% and -2.5% in experiment [8] (measured here: with cisplatin IC20, at 5 µM); -17.1% and 13.4% in experiment [8] (single agent, at 5 µM). The inhibition in experiment [9] (at 0.5 µM) was -30.4% (inactive) and 1.93% (inactive); in experiment [9] (measured here: BGB combination, at 0.5 µM) it was -29.6% and 4.62%; in [9] (measured here: BGB combination, at 5 µM), -20.8% and 1.95%; in [9] (measured here: cisplatin combination, at 0.5 µM), -40.6% and 3.21%; in experiment [9] (measured here: cisplatin combination, at 5 µM), -25.9% and 1.52%; in [10] (at 0.5 µM), -33.9% (inactive) and -3.36% (inactive). The inhibition in experiment [10] (cisplatin combination, at 0.5 µM) was -10.5% and -11.6%; in experiment [10] (cisplatin combination, at 5 µM), -5.4% and -1.37%; in experiment [10] (measured here: BGB IC40 combination 0.05 uM, at 0.05 µM), -20.5% and -59.5%; in experiment [10] (single agent, at 5 µM) it was -18.9% and -8.84%; in [11] (at 0.5 µM), -2.59% (inactive) and -3.82% (inactive); in [11] (cisplatin combo, at 5 µM), -12% and -15.7%. For the same compound, the inhibition was -2.36% and -1.73% in experiment [11] (measured here: BGB IC40 combination, at 0.05 µM); 10.5% and -4.92% in experiment [11] (measured here: combination with cisplatin, at 0.5 µM); -25.2% and -0.151% in experiment [11] (single agent, at 5 µM); -19.7% (inactive) and -18.9% (inactive) in experiment [12] (at 0.5 µM); -18.4% and -23.1% in experiment [12] (setting [17]); -23.1% and -18.8% in experiment [12] (setting [18]). The inhibition in experiment [12] (single agent, at 0.05 µM) was -52.6% and 9%; in [12] (single agent, at 5 µM) it was 8.56% and -31.8%. Also, the log fold change Tl+ flux is -0.0195 (inactive) in the experiment on F380Y/beta1, 0.0134 (inactive) in the experiment with F380Y/beta4, 0.0354 (inactive) with R275C/beta4 and -0.0422 (inactive) in the experiment with R275C/Slo1WT/beta2.
For `CC(C)OC(=O)C(C)(C)Oc1ccc(C(=O)c2ccc(Cl)cc2)cc1`, the inclusion score in experiment [1] stood at 0. Also, the result in experiment [13], in experiment [14] and in experiment [5] was inactive. For the same compound, the log fold change Tl+ flux in the experiment with F380Y/beta1 is -0.0557 (inactive); with F380Y/beta4, 0.00294 (inactive); with R275C/beta4, 0.00518 (inactive); with R275C/Slo1WT/beta2, 0.0641 (inactive).
With `O=C(CCCN1CCC(O)(c2ccc(Cl)cc2)CC1)c1ccc(F)cc1`, the fluorescence slope change in experiment [15] is 23.3% (inactive). Also, the fluorescence ratio in experiment [2] is 0.91 (inactive). For the same compound, the remaining activity (commonly the signal under treatment as a percentage of the control signal) in experiment [16] was 128% (inactive). Besides, the call in experiment [3], in experiment [14] and in experiment [4] was inactive. Besides, the log fold change Tl+ flux in the experiment with F380Y/beta1 is 0.0554 (inactive); in the experiment on F380Y/beta4, 0.0709 (inactive); with R275C/beta4, -0.0662 (inactive); with R275C/Slo1WT/beta2 it was -0.0319 (inactive).
As to `COC(=O)C1=C(C)NC(C)=C(C(=O)OC)C1c1ccccc1[N+](=O)[O-]`, the fluorescence ratio in [2] was 0.94 (inactive). Besides, in experiment [16], the remaining activity is 121% (inactive).
On to `CN(C)C(=O)C(CCN1CCC(O)(c2ccc(Cl)cc2)CC1)(c1ccccc1)c1ccccc1`, for which the fluorescence ratio in [2] is 1.06 (inactive). Also, the remaining activity in [16] was 118% (inactive). The result in experiment [3], in [14] and in [5] was inactive. The AC50 (in general, the midpoint of the concentration-response curve, whichever way the signal moves) in experiment [13] is 20.9 µM (active). Further, the log fold change Tl+ flux in the experiment with F380Y/beta1 is 0.203 (active); in the experiment with F380Y/beta4 it was 0.119 (active); in the experiment with R275C/beta4, -0.104 (inactive); in the experiment on R275C/Slo1WT/beta2, 0.0159 (inactive).
On to `CCCC(=O)Nc1ccc(OCC(O)CNC(C)C)c(C(C)=O)c1` (stereo not drawn), for which the inclusion score in experiment [1] was found to be 2. Also, in [2], the fluorescence ratio is 0.9 (inactive). Further, the log fold change Tl+ flux in the experiment on F380Y/beta1 is 0.00237 (inactive); in the experiment with F380Y/beta4, -0.0162 (inactive); in the experiment with R275C/beta4, 0.0245 (inactive); with R275C/Slo1WT/beta2, -0.0238 (inactive).
For `O=C(O)CCc1nc(-c2ccccc2)c(-c2ccccc2)o1`, in experiment [2], the fluorescence ratio is 1.04 (inactive). Moreover, the log fold change Tl+ flux with F380Y/beta1 is 0.171 (active); in the experiment with F380Y/beta4, 0.0201 (inactive); in the experiment on R275C/beta4 it was 0.0678 (inactive); in the experiment on R275C/Slo1WT/beta2, 0.0514 (inactive).
